The structures appear in SMILES notation. The campaign covered roughly 340,000 compounds. About 2,100 (0.62%) were called active. A selection follows. Potency and affinity values are given separately. Values without a mark were called inactive.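 The calls were made as follows: active = first-screen hits whose inhibition reached a set limit at any dose in the follow-up dose series; inconclusive = inhibition above the set first-screen limit but never retested; inactive = the rest.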

Sequence of Rac GTPase-activating protein 1 (Homo sapiens) (Q9H0H5 whole entry, looked up): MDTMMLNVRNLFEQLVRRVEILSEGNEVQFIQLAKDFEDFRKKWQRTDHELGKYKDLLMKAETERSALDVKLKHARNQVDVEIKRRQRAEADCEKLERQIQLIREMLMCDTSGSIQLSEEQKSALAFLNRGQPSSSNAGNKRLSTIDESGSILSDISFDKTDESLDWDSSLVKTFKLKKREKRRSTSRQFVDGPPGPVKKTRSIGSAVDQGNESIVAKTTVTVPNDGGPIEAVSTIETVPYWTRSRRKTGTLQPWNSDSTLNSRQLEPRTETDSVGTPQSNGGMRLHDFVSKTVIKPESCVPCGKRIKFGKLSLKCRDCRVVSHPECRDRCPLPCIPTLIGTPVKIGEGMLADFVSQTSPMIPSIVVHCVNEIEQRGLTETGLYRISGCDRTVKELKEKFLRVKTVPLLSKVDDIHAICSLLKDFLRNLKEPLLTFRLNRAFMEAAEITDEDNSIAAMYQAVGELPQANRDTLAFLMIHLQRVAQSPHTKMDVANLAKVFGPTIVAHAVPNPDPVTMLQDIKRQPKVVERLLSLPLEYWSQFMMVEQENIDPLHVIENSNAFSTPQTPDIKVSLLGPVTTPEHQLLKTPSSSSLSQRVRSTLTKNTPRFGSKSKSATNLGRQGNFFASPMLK

This experiment concerns the target Rac GTPase-activating protein 1 (Homo sapiens) (UniProt Q9H0H5). The experiment in a line: MgcRacGAP GTPase-activating activity inhibitors, confirmation, biochemical, ADP Hunter fluorescence, primary and confirmatory (AID 624330).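 Also: fluorescence reports GDP produced by GAP-driven GTP hydrolysis.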 The settings on record: MgcRacGAP-stimulated Rac1 GTP hydrolysis, at 30 µM, hits give high values, GST-tagged Rac1 F28L mutant substrate.
Turning to `COc1ccc(/C=C/C(=O)Oc2cc(C)[nH]c(=O)c2[N+](=O)[O-])cc1OC`, the inhibition was -3.35%.
With `O=C(/C=C/c1ccc2c(c1)OCO2)NCCS(=O)(=O)N1CCN(c2ccccc2)CC1` the figure was -2.85%; with `Cc1cc(C)n(-c2cc(C)c(C)cc2Br)n1`, 4.26%; with `Cc1ccnc(Nc2nc(-c3ccc(F)cc3)cs2)c1`, 7.49%.
With `Cc1ccnc(Nc2nc(-c3ccc(Cl)cc3)cs2)c1` the figure was 4.43%; with `Cc1ccnc(Nc2nc(-c3ccccc3)cs2)c1`, 12.8%.
With `COc1ccc(-c2csc(Nc3cc(C)ccn3)n2)cc1OC` the figure was 13.4%; with `C[C@]12c3[nH]c4cc(-c5ccco5)ccc4c3CCN1C(=O)[C@@H](CC(=O)NCc1cccc(C(F)(F)F)c1)C[C@@H]2C(=O)N1CCCCC1`, 10.5%.
On to `CC(C)NC(=O)c1ccc(N(Cc2ccccc2)S(C)(=O)=O)cc1`, for which the inhibition is 4.09%.
With `O=S(=O)(NCC1(N2CCOCC2)CCCCC1)c1ccccc1Cl` the figure was -7.11%; with `CN1CCN(CCCC(=O)c2ccc(C3CCCC3)cc2)CC1`, 6.04%; with `O=C(O)c1cc([N+](=O)[O-])c(N2CCCC2)c([N+](=O)[O-])c1`, 9.56%.
With `CCc1ccc(N(CC(=O)NC(C)(C)C)C(=O)CNC(=O)c2cccs2)cc1`, the inhibition is 11.2%.
With `CCOC(=O)c1c(NC(=O)CCl)sc(CN(C)C)c1-c1ccccc1`, the inhibition is -14%.
For `Cn1c(=O)c2c(ncn2Cc2cccc(Cl)c2)n(C)c1=O` the value was 9.29%; for `Cc1ccc(S(=O)(=O)N2CCN(CC3CC4C=CC3C4)CC2)cc1` (centres undefined), 23.4%; for `O=C(c1ccccc1F)N1CCN(CC2CC3C=CC2C3)CC1` (centres undefined), 27.7%.
`C1=CC2CC1CC2CN1CCN(c2ccccc2)CC1` (centres undefined): the inhibition is 14.6%.
For the compound `CCN1CCN(CC2CC3C=CC2C3)CC1` (centres undefined), the inhibition was 24.6%.
In the case of `Cc1ccc(OCC(=O)N2CCN(S(C)(=O)=O)CC2)cc1`, the inhibition was 11.9%.
With `O=C(CCC1CCCC1)N1CCN(C(=O)C2CC2)CC1` the figure was -4.27%.
As for `Cc1ccc(OCC(=O)N2CCCCCCC2)cc1`, the inhibition was 9.5%.
For the compound `O=C(CCC1CCCC1)N1CCC(N2CCCCCC2)CC1`, the inhibition is 21.7%.
With `COc1ccccc1CN1CC(C(=O)NCC2(O)CCCCC2)CCC1=O` (centres undefined) the figure was -29.3%.
With `ONC=Nc1cccc2nonc12` the figure was 4.4%; with `Cc1ccccc1NC(=O)COC(=O)c1cccc(S(=O)(=O)N2CCCCC2)c1`, 0.63%.
In the case of `COc1ccc(CCN(C(=O)C(F)(F)F)C(C(=O)NC2CCCCC2)c2ccc(C)s2)cc1OC` (centres undefined), the inhibition is 4.06%.
With `Cc1ccc(S(=O)(=O)N2CCN(C(=O)N(C)C)CC2)cc1` the figure was 2.84%; with `O=C(Nn1cnc2ccccc2c1=O)c1ccc(Cl)c([N+](=O)[O-])c1`, 9.36%.
With `COn1c(-n2nc(C)cc2C)nc2ccccc2c1=O` the figure was 3.26%; with `CCS(=O)(=O)N1CCN(CC2CC3C=CC2C3)CC1` (centres undefined), 3.64%.
With `O=C(COc1ccccc1)N1CCN(C(=O)COc2ccccc2)CC1` the figure was 2.47%.
Consider `O=C(COc1ccccc1)N1CCCC1`, for which the inhibition is 2.28%.
`CS(=O)(=O)N1CCN(CC2CC3C=CC2C3)CC1` (centres undefined): the inhibition was 26.4%.
Turning to `S=C(Cc1ccccc1)NCCc1ccccc1`, the inhibition is 9.14%.
With `Cc1noc(C)c1N=Nc1ccc(Br)cc1C(=O)O` the figure was 4.04%; with `O=C(NCc1ccc(Cl)cc1)c1ccncc1`, 6.54%; with `O=C(COn1nnc2ccc(S(=O)(=O)N3CCOCC3)cc21)NCc1cccc(Cl)c1`, 13.7%.
For `COc1cc(Cc2cc(OC)c(O)c(OC)c2)cc(OC)c1O` the value was 6.74%.
For `COc1cc(C(=O)C(=O)c2cc(OC)c(O)c(OC)c2)cc(OC)c1O` the value was 7.13%; for `Cc1ccc(S(=O)(=O)N2CCOCC2)cc1C(=O)Nc1nc(-c2ccccn2)cs1`, 13.7%.
On to `CCOc1cc(NC(=O)c2ccccc2OC)c(OCC)cc1NC(=O)c1ccccc1`, for which the inhibition is -3.11%.
For `CCOc1ccc(S(=O)(=O)N2CCN(CC)CC2)cc1NC(=O)c1ccccc1F` the value was 0.51%; for `CCn1c(C)cc(/C=C2/SC(=O)N(CC(=O)N3CCCC3)C2=O)c1C`, 8.19%; for `Cn1cnc2c1c(=O)n(Cc1cccc(Br)c1)c(=O)n2C`, 0.32%.
As for `O=c1cc(-c2ccccc2)oc2cc(O)c(O)c(O)c12`, the inhibition was -59.8%.
For `COc1c2ccoc2cc2oc(C)cc(=O)c12` the value was 6.29%; for `COc1cc2c(cc1OC)CN(CC(=O)Nc1ccccc1C(=O)NC1CC1)CC2`, -6.05%; for `CCOC(=O)c1sc(N2C(=O)C(O)=C(C(=O)c3ccco3)C2c2ccc(C)o2)nc1C` (centres undefined), 12.2%.
With `CN=C1S/C(=C\c2ccc(Cl)cc2)C(=O)N1C` the figure was 3.04%; with `CN=C1S/C(=C\c2ccc(SC)cc2)C(=O)N1C`, 7.27%; with `O=C1COc2ccc(C(=O)COC(=O)Cc3ccc(Cl)cc3)cc2N1`, 9.6%.
For `COc1ccccc1C1NC(c2ccccc2OC)C(C)C(=O)C1C` (centres undefined) the value was -2.35%.
In the case of `COc1ccc(C2NC(c3ccc(OC)c(OC)c3OC)C(C)C(=O)C2C)c(OC)c1OC` (centres undefined), the inhibition was 1.64%.
Consider `O=C(N/N=C/c1ccc(N2CCOCC2)c([N+](=O)[O-])c1)c1ccc(F)cc1`, for which the inhibition was 7.08%.
As for `CC(=O)Nc1ccc(C=NNc2ccc(S(=O)(=O)Nc3ccccc3C(=O)O)cc2[N+](=O)[O-])cc1`, the inhibition is 15.7%.
`CCOc1ccc(C=NNc2ccc(S(=O)(=O)Nc3ccccc3C(=O)O)cc2[N+](=O)[O-])cc1`: the inhibition is 15.4%.
For `O=C(O)c1ccccc1NS(=O)(=O)c1ccc(NN=Cc2ccc(F)cc2)c([N+](=O)[O-])c1` the value was 6.4%.
For `CCOc1ccc(C=NNc2ccc(S(=O)(=O)Nc3ccccc3C(=O)O)cc2[N+](=O)[O-])cc1OC` the value was 10%.
With `CCOCCCNC(=O)c1cc2cc3cc(OC)ccc3nc2o1` the figure was 11.9%; with `CCc1nc(SCC(=O)NNC(=O)c2ccc(OC)cc2)c2ccccc2n1`, -0.86%; with `CN(Cc1ccccc1)C(=O)CCC1CCN(C(=O)c2ccccc2C(F)(F)F)CC1`, -5.88%.
With `COc1ccc(NC(=O)CS(=O)CC(=O)Nc2ccc(OC)c(OC)c2)cc1` (centres undefined), the inhibition is -4.61%.
With `O=C(COC(=O)CC1CC2CCC1C2)Nc1ccc(Cl)c(S(=O)(=O)N2CCOCC2)c1` (centres undefined) the figure was 6.02%.
With `CCN1CCN(C(=O)c2ccc(C)c(S(=O)(=O)Nc3cccc(C)c3)c2)CC1`, the inhibition is 3.11%.
Take `O=C(c1ccc(Cn2cc(Br)cn2)cc1)N1N=C(C(F)F)CC1(O)C(F)F` (centres undefined): the inhibition was 0.1%.
As to `CCCc1nc(NCc2ccncc2)c2nnn(Cc3ccccc3F)c2n1`, the inhibition was 10.9%.
For `COc1cc2c(cc1NC(=O)Nc1cccc(C)c1)oc1ccccc12` the value was 9.41%; for `COc1cc2c(cc1NC(=O)Nc1ccc(C)cc1)oc1ccccc12`, 2.58%.
Turning to `COc1ccc(CNC(=O)Nc2cccc(C(F)(F)F)c2)cc1OC`, the inhibition was 6.37%.
For `COc1cc2c(cc1NC(=O)Nc1ccccc1)oc1ccccc12`, the inhibition is -0.72%.
With `COc1cccc(NC(=O)CN2C(=O)NC(C)(c3ccc(C)cc3)C2=O)c1` (centres undefined) the figure was 6.36%.
Take `COc1ccccc1Nc1nc(N)nc(CSc2nncn2C)n1`: the inhibition is 5.08%.
Regarding `CC(=O)c1ccc(NC(=O)CSc2nc(Nc3ccccc3)nc(N3CCOCC3)n2)cc1`, the inhibition was 8.08%.
`Cc1ccc(CNC(=O)C2CCCC2)cc1`: the inhibition was 6.2%.
As to `CCN(CC)c1ccc(CN2CCC(C(=O)NCc3ccc(C)cc3)CC2)cc1`, the inhibition is 36.2%.
On to `COc1ccc(CCNc2ccc(S(=O)(=O)N3CCN(C)CC3)cc2[N+](=O)[O-])cc1`, for which the inhibition was 1.77%.
With `CC(/C=C1\N=C(SCc2ccccc2)SC1=O)=C\c1ccccc1` the figure was 3%; with `C/C(=N/NC(=O)CNC(=O)/C=C/c1ccco1)c1ccc(Cl)cc1`, 18.5%.
Take `COc1ccc(/C(C)=N/NC(=O)CNC(=O)/C=C\c2ccco2)cc1`: the inhibition is 1.11%.
On to `COCCCN(CC(=O)Nc1ccc(N2CCOCC2)cc1)S(=O)(=O)c1ccccc1`, for which the inhibition was 5.72%.
In the case of `CC(C)Sc1nc2sc(-c3ccccc3)cc2c(=O)n1N`, the inhibition was 11.4%.
`C=CCn1c(SCC(N)=O)nnc1-c1ccccc1O`: the inhibition is 4.07%.
With `C=CCn1c(SCC(=O)O)nnc1-c1ccccc1` the figure was -4.43%; with `CCn1c(SC(C)C)nnc1-c1c[nH]c2ccccc12`, 7.88%.
As for `CN(C)C(CNC(=O)C1CC(=O)N(Cc2ccccc2)C1)c1ccccc1` (centres undefined), the inhibition is 5.5%.
For `CC(C)C[C@@]12C(=O)N(c3cccc(Cl)c3)C(=O)N1[C@H](c1ccc(Br)cc1)[C@@H]1C(=O)N(C(C)(C)C)C(=O)[C@@H]12` the value was -10.5%.
Regarding `CCn1ccnc1CN(C)C(=O)CCc1nnc(CCCc2ccccc2)o1`, the inhibition was -6.18%.
With `CCCc1cc(-n2ccnc2)n2c(nc3ccccc32)c1C#N` the figure was -0.61%; with `CCCc1cc(-n2cnc3ccccc32)n2c(nc3ccccc32)c1C#N`, 11%; with `COc1ccc(Br)c(C(=O)OCC(=O)NC2CCCCCC2)c1`, 8.08%.
For `CCCCN1C(=O)C(CC(=O)NCCc2ccccn2)CC(C(=O)N2CCOCC2)=C1C` (centres undefined) the value was 11.8%; for `CN(c1ccc(C(=O)Nc2ccccc2C(F)(F)F)cc1)S(C)(=O)=O`, 5.77%; for `Cc1cc(C)n(C(=O)c2ccc(Cn3nc(C)c(Br)c3C)o2)n1`, 4.85%.

As usually defined, the inhibition is the relative decrease from the control value, in per cent.

These data come from PubChem BioAssay AID624330 (Southern Research Specialized Biocontainment Screening …, 2012).
